Experiments:
Assay in all cases: log2 ratio of Biotin-Ahx-Ub-VS probe labelling (fragment/DMSO); higher = less target engagement (more negative = stronger competition), active = hit call of the paper (q ≤ 0.05, log2 ratio ≤ -1)
Details in all cases: compound concentration: 200 uM; treatment time: 3 h
[1] = biological target: USP34 (UniProt Q70CQ2)
In short: (§1)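 HEK293T lysate in Tris/CHAPS/IGEPAL buffer with protease inhibitors (495 µg per sample) was given fragment at 200 µM or vehicle for 3 h, in triplicate. It then received Biotin-Ahx-Ub-VS at 0.5 µM final for 1 h. Labelled DUBs were NeutrAvidin-enriched, digested with LysC and trypsin, and run by diaPASEF LC-MS/MS. Values are average log2 fragment/vehicle ratios by unpaired t-test on global-median-normalised Spectronaut quantities of proteins with ≥2 unique peptides.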

[2] = biological target: T1, USP36 (UniProt Q9P275)
T1 sequence (whole entry): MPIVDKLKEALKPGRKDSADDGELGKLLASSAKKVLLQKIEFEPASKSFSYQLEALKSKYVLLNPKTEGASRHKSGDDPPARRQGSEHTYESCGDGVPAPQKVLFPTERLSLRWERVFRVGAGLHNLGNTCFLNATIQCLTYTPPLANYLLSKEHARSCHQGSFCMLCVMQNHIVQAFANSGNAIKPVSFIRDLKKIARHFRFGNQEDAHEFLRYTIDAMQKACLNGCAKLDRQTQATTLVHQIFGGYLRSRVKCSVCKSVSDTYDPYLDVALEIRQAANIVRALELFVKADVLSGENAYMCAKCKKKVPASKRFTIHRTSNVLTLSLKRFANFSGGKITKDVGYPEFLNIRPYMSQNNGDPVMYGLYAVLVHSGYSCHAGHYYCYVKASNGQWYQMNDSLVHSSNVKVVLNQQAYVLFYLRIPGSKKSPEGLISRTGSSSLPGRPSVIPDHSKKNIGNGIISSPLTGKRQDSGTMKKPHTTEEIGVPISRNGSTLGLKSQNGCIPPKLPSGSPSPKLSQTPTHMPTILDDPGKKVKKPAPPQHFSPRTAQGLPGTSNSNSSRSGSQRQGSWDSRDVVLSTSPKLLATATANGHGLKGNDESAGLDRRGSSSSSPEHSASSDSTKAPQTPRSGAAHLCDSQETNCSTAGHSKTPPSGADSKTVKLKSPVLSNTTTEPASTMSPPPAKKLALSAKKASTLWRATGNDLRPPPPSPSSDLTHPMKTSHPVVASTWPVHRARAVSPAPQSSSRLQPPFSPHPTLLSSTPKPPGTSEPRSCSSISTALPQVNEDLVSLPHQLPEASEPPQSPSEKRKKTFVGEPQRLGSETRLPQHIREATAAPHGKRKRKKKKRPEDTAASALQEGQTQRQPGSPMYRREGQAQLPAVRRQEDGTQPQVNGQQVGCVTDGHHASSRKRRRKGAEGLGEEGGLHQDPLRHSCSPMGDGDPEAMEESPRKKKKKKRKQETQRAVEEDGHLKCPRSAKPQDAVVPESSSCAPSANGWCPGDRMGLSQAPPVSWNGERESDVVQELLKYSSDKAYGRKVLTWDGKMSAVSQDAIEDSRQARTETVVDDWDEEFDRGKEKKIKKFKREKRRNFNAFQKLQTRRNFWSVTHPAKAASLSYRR
In short: as §1

[3] = biological target: T2, USP38 (UniProt Q8NB14)
T2 sequence (whole entry): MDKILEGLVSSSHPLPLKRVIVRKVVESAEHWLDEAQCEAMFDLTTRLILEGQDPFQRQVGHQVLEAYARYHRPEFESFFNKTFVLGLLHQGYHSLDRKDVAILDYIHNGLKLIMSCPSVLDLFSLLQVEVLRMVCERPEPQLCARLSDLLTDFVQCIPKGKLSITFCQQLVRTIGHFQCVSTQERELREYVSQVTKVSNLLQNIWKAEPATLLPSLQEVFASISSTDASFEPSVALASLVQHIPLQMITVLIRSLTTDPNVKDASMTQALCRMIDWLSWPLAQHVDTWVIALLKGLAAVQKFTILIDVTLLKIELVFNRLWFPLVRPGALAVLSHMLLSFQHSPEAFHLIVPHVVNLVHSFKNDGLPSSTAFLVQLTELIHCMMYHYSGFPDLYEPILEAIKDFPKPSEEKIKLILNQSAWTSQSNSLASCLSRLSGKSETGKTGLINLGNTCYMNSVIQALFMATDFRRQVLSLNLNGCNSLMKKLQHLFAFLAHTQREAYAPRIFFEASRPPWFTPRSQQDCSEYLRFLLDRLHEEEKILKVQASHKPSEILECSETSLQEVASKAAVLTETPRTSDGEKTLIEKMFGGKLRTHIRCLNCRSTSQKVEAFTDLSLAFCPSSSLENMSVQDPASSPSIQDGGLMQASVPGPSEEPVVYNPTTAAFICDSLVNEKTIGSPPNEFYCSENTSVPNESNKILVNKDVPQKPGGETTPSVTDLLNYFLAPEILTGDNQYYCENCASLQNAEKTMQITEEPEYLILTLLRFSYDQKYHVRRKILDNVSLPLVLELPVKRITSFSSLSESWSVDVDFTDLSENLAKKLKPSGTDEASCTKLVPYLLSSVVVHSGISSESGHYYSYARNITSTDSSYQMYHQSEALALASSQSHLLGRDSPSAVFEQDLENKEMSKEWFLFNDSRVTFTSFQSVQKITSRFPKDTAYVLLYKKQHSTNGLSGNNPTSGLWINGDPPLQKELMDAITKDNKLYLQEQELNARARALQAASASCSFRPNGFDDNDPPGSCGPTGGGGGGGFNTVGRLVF
In short: as §1

[4] = biological target: T3, USP39 (UniProt Q53GS9)
T3 sequence (whole entry): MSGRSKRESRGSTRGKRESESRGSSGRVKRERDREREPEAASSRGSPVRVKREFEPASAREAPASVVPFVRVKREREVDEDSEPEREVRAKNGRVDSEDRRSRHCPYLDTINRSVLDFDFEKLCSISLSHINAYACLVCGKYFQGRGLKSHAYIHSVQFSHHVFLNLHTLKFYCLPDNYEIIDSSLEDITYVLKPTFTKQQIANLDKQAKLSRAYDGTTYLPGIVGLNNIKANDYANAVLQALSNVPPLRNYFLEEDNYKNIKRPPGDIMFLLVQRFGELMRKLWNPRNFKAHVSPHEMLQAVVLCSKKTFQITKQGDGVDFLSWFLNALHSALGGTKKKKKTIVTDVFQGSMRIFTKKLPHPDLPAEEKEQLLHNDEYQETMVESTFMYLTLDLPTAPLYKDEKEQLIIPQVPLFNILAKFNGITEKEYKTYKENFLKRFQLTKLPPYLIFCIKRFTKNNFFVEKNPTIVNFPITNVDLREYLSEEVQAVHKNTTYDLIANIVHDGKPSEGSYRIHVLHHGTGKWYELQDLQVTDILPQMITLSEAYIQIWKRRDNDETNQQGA
In short: as §1

[5] = biological target: T4, USP4 (UniProt Q13107)
T4 sequence (whole entry): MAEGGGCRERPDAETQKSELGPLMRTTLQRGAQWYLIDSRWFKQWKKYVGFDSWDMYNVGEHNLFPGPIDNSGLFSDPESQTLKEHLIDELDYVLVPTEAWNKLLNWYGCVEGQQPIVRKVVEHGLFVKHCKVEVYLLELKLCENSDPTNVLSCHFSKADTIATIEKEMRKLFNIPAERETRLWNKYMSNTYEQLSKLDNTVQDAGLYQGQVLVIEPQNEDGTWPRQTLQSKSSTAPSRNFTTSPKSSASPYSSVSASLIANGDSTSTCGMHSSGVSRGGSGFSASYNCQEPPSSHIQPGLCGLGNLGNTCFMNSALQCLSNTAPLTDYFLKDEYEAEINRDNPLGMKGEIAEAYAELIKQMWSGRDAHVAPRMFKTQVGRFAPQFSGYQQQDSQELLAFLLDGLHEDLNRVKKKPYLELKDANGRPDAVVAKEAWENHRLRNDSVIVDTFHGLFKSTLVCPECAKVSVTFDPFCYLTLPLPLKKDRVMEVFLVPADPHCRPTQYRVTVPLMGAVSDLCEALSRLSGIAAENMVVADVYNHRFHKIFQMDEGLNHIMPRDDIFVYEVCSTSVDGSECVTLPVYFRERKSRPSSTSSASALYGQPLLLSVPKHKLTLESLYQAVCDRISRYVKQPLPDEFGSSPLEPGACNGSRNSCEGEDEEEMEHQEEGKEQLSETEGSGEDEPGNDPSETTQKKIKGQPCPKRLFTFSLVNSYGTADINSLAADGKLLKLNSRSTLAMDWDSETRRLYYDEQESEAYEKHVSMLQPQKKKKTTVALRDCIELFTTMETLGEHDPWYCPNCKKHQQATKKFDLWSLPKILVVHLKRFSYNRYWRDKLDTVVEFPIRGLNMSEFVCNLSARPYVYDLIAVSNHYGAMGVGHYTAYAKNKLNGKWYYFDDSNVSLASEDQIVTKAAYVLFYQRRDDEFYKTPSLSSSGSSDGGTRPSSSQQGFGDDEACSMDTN
In short: as §1

Measured: log2 ratio of Biotin-Ahx-Ub-VS probe labelling

USP34, sequence (Q70CQ2 whole entry, the tested form may be a part): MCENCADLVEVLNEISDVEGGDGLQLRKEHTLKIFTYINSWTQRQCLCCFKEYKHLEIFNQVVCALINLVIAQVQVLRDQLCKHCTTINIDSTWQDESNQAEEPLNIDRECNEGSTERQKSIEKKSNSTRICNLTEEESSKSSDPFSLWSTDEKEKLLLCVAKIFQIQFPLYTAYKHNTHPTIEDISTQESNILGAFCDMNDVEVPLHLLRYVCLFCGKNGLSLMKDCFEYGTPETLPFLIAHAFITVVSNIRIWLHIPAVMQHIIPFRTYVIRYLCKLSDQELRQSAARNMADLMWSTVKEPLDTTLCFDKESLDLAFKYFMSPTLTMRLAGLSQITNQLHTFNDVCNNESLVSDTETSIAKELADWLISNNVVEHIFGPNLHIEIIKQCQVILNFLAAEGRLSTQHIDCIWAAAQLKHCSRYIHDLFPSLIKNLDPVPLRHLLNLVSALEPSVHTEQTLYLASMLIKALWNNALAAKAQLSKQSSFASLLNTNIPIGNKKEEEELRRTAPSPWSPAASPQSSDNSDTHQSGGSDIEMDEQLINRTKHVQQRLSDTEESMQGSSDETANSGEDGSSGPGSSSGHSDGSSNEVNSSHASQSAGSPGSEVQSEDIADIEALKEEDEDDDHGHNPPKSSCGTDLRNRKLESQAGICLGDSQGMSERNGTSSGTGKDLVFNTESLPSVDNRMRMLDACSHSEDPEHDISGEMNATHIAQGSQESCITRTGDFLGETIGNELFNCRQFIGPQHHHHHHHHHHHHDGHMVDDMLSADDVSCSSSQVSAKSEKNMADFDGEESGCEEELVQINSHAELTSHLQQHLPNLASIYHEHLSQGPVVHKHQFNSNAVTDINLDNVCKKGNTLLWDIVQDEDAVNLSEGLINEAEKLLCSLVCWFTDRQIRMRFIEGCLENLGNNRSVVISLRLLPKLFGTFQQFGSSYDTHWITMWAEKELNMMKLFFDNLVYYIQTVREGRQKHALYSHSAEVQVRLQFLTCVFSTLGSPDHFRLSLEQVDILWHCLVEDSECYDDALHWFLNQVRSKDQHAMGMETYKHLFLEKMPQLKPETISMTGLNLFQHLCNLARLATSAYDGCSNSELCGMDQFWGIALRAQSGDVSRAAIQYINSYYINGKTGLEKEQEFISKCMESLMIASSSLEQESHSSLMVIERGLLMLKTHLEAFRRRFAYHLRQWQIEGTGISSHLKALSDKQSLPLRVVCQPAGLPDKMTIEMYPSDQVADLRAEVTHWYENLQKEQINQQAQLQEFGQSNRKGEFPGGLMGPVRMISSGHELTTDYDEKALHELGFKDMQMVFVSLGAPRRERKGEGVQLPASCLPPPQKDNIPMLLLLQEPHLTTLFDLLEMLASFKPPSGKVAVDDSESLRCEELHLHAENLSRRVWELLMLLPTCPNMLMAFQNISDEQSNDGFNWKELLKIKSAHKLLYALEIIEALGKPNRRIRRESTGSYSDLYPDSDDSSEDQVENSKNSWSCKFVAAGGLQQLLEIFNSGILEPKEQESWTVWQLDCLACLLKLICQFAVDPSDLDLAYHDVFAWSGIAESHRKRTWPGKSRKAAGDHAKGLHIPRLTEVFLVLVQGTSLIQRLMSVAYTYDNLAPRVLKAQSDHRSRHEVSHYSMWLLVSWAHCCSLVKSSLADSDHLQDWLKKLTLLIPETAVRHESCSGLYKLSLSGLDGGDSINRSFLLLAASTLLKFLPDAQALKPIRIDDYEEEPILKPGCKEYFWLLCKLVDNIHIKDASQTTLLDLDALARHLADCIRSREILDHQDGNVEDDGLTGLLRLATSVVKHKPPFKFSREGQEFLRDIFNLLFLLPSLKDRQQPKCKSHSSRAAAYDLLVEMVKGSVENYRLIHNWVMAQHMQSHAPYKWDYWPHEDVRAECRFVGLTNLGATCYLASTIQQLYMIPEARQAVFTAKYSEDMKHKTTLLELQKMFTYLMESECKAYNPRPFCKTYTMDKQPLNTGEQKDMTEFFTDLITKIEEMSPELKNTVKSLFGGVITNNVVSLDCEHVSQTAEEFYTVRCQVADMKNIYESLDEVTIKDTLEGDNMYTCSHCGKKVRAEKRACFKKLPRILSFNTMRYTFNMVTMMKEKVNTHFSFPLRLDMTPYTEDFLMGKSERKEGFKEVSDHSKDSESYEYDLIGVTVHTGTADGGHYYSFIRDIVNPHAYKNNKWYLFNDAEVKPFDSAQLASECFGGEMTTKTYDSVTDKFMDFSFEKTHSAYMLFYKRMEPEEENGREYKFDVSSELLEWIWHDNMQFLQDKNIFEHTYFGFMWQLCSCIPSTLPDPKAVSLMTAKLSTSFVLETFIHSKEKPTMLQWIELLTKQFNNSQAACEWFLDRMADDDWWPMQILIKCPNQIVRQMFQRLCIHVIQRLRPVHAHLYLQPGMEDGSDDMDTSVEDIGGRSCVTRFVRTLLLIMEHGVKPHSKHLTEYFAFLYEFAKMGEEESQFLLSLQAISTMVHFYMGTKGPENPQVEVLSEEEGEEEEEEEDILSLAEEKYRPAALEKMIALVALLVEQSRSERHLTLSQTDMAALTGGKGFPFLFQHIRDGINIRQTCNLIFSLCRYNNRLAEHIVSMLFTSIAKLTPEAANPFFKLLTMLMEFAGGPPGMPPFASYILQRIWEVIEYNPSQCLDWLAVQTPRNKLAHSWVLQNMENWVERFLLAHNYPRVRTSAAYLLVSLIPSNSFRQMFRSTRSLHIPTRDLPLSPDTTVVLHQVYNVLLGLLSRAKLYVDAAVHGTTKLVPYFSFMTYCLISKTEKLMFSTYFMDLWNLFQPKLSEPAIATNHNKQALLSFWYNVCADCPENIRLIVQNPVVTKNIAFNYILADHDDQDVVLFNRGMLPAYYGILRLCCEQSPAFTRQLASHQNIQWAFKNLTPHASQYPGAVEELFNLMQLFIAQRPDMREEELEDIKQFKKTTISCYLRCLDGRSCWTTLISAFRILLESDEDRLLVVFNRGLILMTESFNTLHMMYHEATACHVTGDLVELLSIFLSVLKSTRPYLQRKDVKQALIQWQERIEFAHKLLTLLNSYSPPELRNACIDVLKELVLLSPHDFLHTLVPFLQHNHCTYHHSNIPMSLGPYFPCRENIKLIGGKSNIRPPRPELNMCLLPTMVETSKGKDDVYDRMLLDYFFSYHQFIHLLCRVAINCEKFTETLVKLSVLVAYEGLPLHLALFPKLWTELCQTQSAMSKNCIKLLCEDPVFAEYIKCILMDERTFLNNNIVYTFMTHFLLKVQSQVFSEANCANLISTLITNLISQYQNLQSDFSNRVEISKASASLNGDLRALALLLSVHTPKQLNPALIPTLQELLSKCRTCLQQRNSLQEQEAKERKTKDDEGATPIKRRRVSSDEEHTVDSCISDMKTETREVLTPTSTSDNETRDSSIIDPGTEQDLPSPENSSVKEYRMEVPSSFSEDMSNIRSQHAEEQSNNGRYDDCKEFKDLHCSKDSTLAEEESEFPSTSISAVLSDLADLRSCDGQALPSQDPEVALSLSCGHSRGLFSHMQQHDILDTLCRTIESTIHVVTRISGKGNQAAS

CS(=O)(=O)c1ccc(NC(=O)CCl)cc1
inactive: [1] 0.0382 | [2] 0.166 | [3] 0.0532 | [4] -0.186 | [5] -0.0813
